# proKLK7 act = activates the human kallikrein-7 zymogen; P49862; purified proKLK7, EDANS-DABCYL substrate fluorescence; 100% is mature enzyme control, 0% vehicle; activation, % at 7 µM; actives 0.9% (n = 370,000);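 active = activation above the mean of all tested compounds plus 3 SD, computed per campaign excluding outliers beyond control limits, cut at about 13% in these data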
# MPTP inh = permeability transition pore inhibition. actives 1.4% (n = 360,000). isolated mouse mitochondria, Ca2+ swelling absorbance, 30 min. AID 602449. inhibition, % at 10 µM;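 active = inhibition of 50% or more, scaled per plate between neutral and stimulator controls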;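 also: 0% = DMSO wells given calcium and 100% = 1 mM EGTA wells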
# rCAG binder = molecules binding r(CAG) RNA repeats | r(CAG) RNA repeat, TO-PRO-1 dye displacement fluorescence | inhibition, % at 3 µM | actives 1.3% (n = 370,000) | AID 651821;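 active = inhibition above the plate cutoff, the mean of all test compounds on that plate plus 3 SD, cut at about 35% in these data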;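 also: 0% = DMSO alone and 100% = 100 µM mitoxantrone as full dye displacement; higher means more dye released from RNA so lower well fluorescence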
# ADAM17 inh = inhibits human ADAM17 | P78536 | recombinant ADAM17, EDANS/DABCYL FRET peptide cleavage | inhibition, % at 6.95 µM | actives 0.83% (n = 370,000) | AID 720648;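 active = inhibition above the mean of compounds lying between control limits plus 3 SD, set per campaign, cut at about 8.5% in these data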;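 also: 0% = DMSO-only wells as the low control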
# ADAM10 inh = inhibitors of human ADAM10; inhibition, % at 7 µM; AID 720582; actives 0.62% (n = 370,000); recombinant ADAM10, EDANS/DABCYL FRET peptide cleavage, 3 h;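 active = inhibition above a per-campaign cutoff equal to the mean of compounds falling between control-based bounds plus 3 SD, cut at about 20% in these data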;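 also: 0% = DMSO wells while the 100% control is not disclosed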
# DSG3 Ab inh = blocks pemphigus antibody binding to human desmoglein-3 | P32926 | DSG3-coupled beads, scFv-anti-DSG3-GFP binding, flow cytometry; hits give low values | binding (percent of control), % at 10 µM | actives 0.48% (n = 310,000);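 active = binding more than 3 SD below its plate's average and above zero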;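 also: hits lower antibody fragment binding to DSG3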
# Target sequence (P32926 whole entry, looked up, the tested form may be a part): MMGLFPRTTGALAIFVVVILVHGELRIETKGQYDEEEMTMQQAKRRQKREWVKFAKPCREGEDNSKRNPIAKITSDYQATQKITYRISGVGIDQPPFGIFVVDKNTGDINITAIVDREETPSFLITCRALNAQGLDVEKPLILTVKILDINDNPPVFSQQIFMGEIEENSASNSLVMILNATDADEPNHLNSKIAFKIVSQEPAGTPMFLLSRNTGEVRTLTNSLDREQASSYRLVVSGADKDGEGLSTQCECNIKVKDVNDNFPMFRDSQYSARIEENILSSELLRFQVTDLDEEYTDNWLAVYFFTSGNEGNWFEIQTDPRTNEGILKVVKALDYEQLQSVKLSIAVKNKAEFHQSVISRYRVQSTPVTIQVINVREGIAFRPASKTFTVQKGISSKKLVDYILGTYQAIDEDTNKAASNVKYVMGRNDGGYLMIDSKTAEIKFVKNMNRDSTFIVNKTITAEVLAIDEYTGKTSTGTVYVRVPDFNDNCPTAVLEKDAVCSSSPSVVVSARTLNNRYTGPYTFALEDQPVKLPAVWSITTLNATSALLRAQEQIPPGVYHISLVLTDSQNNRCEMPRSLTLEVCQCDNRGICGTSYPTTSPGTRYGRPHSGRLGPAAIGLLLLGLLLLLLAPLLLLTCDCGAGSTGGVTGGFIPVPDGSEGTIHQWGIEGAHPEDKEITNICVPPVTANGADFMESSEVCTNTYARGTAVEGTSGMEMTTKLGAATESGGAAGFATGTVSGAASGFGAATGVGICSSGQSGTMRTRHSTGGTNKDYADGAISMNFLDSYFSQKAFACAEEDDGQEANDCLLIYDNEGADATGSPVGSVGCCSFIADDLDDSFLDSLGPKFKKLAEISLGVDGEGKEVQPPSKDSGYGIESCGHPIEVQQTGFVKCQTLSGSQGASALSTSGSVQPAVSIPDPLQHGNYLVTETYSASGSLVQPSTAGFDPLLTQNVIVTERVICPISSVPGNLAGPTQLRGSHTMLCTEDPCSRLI
# Rh123 counter = mitochondrial membrane potential, counter-screen. shares compounds with MPTP inh. actives 78% (n = 5,000). AID 624504. inhibition, % at 10 µM. isolated mitochondria, Rhodamine 123 fluorescence; in the data active = inhibition above about 22%;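 also: 0% = DMSO vehicle and 100% = positive control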
# MPTP abs DR = dose response confirmation of mitochondrial permeability transition pore inhibitors | shares compounds with MPTP inh | actives 58% (n = 780) | isolated mitochondria swelling, absorbance | IC50, µM; in the data active = IC50 below about 20 µM
# MPTP counter DR = counter-screen for mitochondrial permeability transition pore inhibitors, dose response; shares compounds with MPTP inh; isolated mitochondria counterscreen, fluorescence read-out; IC50, µM; actives 49% (n = 780); AID 651564; in the data active = IC50 below about 80 µM
# * = called active by the depositor; i = inactive; nt = not tested or not shown. Only some compounds are listed: those with a hit (about 4.7% of all), similar ones and a draw of the others.
SMILES,proKLK7 act,MPTP inh,rCAG binder,ADAM17 inh,ADAM10 inh,DSG3 Ab inh,Rh123 counter,others
O=C(COc1ccc(Cl)cc1Cl)Nc1ccccc1NS(=O)(=O)c1cccs1,1,66*,25,2,2,92,79*,
Fc1ccc(Nc2nc(NCc3ccco3)c3ccccc3n2)cc1,-2,86*,9,-16,-39,112,82*,
COc1cc2ccccc2cc1C(=O)N(CCN(C)C)c1nc2c(C)cccc2s1,-1,69*,2,3,8,nt,-8,MPTP abs DR=i;MPTP counter DR=>80
O=C(NNC(=O)c1ccncc1)Nc1ccc(N=Nc2ccccc2)cc1,0,68*,32,8,16,121,30*,
O=C(Nc1cccc([N+](=O)[O-])c1)Nc1ccc2c(c1)CCC2,0,86*,27,1,7,103,76*,
FC(F)(F)c1cccc(NC(=S)N2CCN(c3ccccn3)CC2)c1,0,8,2,-1,-5,97,nt,
CC1(C(=O)NS(=O)(=O)c2ccccc2Cl)CCN1C(=O)C1(c2ccccc2)CC1 (stereo not drawn),0,-2,12,-2,-3,nt,nt,
CN1CCCN(C(c2ccccc2)c2ccc(Cl)cc2)CC1 (stereo not drawn),0,99*,8,-1,4,94,-10,
CC(C)(C)N(NC(=O)Nc1ccc(Cl)c(Cl)c1)C(=O)c1ccccc1,0,104*,12,-1,8,96,97*,
COc1cccc(CNc2cnc3ccccc3c2)c1O,10,62*,-4,-119,-368,101,62*,
CCCCOc1ccc(C(=O)OC2CC(C)N(C)CC2C)cc1 (stereo not drawn),0,83*,-8,1,-11,113,-6,MPTP abs DR=9.7*;MPTP counter DR=74*
Cn1nc(C(F)(F)F)c2cc(C(=O)Nc3ccc(C(F)(F)F)cc3)sc21,-1,91*,-1,0,1,nt,75*,
Cc1ccc2nc3n(c(=O)c2c1)-c1ccc(Cl)cc1C(=O)NC3CC(C)C (stereo not drawn),-1,nt,7,-5,-19,nt,nt,
CCCN1CCN(C(=O)Nc2cccc(C(F)(F)F)c2)CC1,-12,72*,-4,0,5,89,92*,
C=CC[n+]1c(-c2ccc(OCC)cc2)csc1NNC(=O)Nc1ccccc1,0,66*,4,-4,1,123,79*,
COc1cccc(NC(=O)NC2(C(F)(F)F)Oc3ccccc3O2)c1,1,97*,8,0,6,nt,83*,
Cc1cc(C)c(C)c(S(=O)(=O)N2CCC(C(=O)NCCCN3CCOCC3)CC2)c1C,-1,0,1,-3,-6,111,nt,
Cc1ccc(CN2C(=O)N/C(=C/c3ccc(-c4ccc(C(=O)O)cc4)o3)C2=O)cc1,1,6,20,-12,-32,95,nt,
O=S(=O)(Nc1nc2ccccc2s1)c1ccc(Cl)s1,-1,78*,44*,-1,3,117,80*,
CCC1CCCCN1CCCNC(=O)C1CCN(Cc2nc(-c3ccc(Cl)cc3)oc2C)CC1 (stereo not drawn),nt,61*,nt,nt,nt,109,-11,
Cc1ccc(OCCNS(=O)(=O)c2ccc(N3CCCC3=O)cc2)cc1,0,84*,1,3,3,108,70*,
COCOCCn1cc(CN2CCS(=O)(=O)N(Cc3ccc(-c4cccc(N(C)C)c4)cc3)C(C(C)C)C2=O)nn1 (stereo not drawn),0,-2,16,-13,-44,102,nt,
O=C(O)COc1ccc(Br)cc1C(c1c(C(=O)O)[nH]c2ccccc12)c1c(C(=O)O)[nH]c2ccccc12,nt,-2,nt,nt,nt,124,nt,
O=C(c1ccc(O)c(Br)c1)c1cc(Br)ccc1O,0,94*,7,1,4,95,93*,
Cc1ccc(/C([O-])=C(/C(=S)Nc2ccc(SC(F)F)cc2)[n+]2ccccc2)cc1[N+](=O)[O-],-1,64*,16,-5,-8,88,80*,
SMILES,proKLK7 act,MPTP inh,rCAG binder,ADAM17 inh,ADAM10 inh,DSG3 Ab inh,Rh123 counter,others
C/C(=N\Nc1cc(C)nc(-c2ccccc2O)n1)c1ccccc1,-25,1,14,1,2,97,nt,
Cc1nn(C)c(Cl)c1NC(=O)OCc1ccc(Cl)cc1Cl,0,87*,0,-1,6,97,92*,
CCOc1ccc(-n2c(SCC(=O)Nc3cc(C)on3)nnc2-c2c[nH]c3ccccc23)cc1,0,-2,2,-3,-2,101,nt,
CCOC(=O)[C@]12CCCC=C1N(CCCOC)C(=O)[C@@H]2CC(=O)NCc1ccccc1,0,nt,1,-8,-5,nt,nt,
COC(=O)[C@]12C[C@H](CC(=O)N3CCN(C(=O)C4CC4)CC3)C(=O)N(Cc3ccco3)C1=C[C@H](COCc1ccccc1)O[C@@H]2C,0,nt,4,-4,-5,nt,nt,
COc1ccc(N2CCN(C(=O)COC(=O)CC(NC(N)=O)c3ccc(Cl)cc3)CC2)cc1 (stereo not drawn),0,-1,1,-3,-11,106,nt,
Cc1cc(C)nc(SCC(=O)Nc2ccnc3ccccc23)n1,1,97*,-1,1,3,124,98*,
Cc1nc(C)c(C(=O)OC(C)C(=O)Nc2ccc(F)cc2)s1 (stereo not drawn),1,0,4,-3,-4,nt,nt,
O=C(Nc1ccc(Cl)c(S(=O)(=O)N2CCCCC2)c1)c1ccncc1,0,2,3,-4,-1,103,nt,
Cc1cc(C)cc(NC(=O)Nc2ccc(-n3ccc(C(F)(F)F)n3)cc2)c1,0,87*,1,1,0,nt,83*,
CCOc1ccccc1OCCCC(=O)N(CC)CC(=O)Nc1ccc(NC(C)=O)cc1,0,4,-6,2,-16,102,nt,
Fc1cc(Br)ccc1NC(=S)Nc1ccccc1,0,92*,-1,-2,-5,100,93*,
Cc1ccccc1NC(=S)NCCSc1ccc(Cl)cc1,1,92*,5,4,15,nt,86*,
CC(NC(=O)Nc1ccc(Br)cc1)C(C)(C)C (stereo not drawn),-1,78*,1,5,8,107,93*,
